In the library only some 11% were active in any assay of this set; here they are far more common.
USP28 inh = inhibitors of human USP28 deubiquitinase. purified USP28, Ub-rhodamine cleavage fluorescence, 30 min. inhibition, % at 25 µM. 47,000 compounds, 3% hits
OTUD3 block = inhibitors of human OTUD3 deubiquitinase; AID 1645858, 2021; purified OTUD3, Ub-rhodamine fluorescence, 2 h; inhibition, % at 25 µM; OTU domain-containing protein 3 (Homo sapiens), Q5T2D3; 47,000 compounds, 0.7% hits
Target sequence (Q5T2D3 whole entry, looked up, the tested form may be a part): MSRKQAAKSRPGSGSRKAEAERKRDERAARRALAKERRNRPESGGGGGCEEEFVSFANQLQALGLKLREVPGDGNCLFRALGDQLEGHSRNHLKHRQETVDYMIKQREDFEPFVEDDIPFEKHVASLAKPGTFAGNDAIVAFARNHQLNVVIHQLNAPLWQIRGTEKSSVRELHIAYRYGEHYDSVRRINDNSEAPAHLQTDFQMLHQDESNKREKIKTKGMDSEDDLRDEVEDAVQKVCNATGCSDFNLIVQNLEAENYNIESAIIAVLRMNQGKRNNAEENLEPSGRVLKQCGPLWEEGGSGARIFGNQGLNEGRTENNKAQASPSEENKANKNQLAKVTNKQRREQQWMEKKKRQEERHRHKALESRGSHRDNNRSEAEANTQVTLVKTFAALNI
USP30 inh = inhibitors of human USP30 deubiquitinase. Ubiquitin carboxyl-terminal hydrolase 30 (Homo sapiens), Q70CQ3. purified USP30, Ub-rhodamine cleavage fluorescence. inhibition, % at 25 µM. 47,000 compounds, 5.3% hits
USP17 block = inhibitors of human USP17 deubiquitinase; Ubiquitin carboxyl-terminal hydrolase 17-like protein 5 (Homo sapiens), A8MUK1; purified USP17, Ub-rhodamine cleavage fluorescence, 3 h; inhibition, % at 50 µM; 47,000 compounds, 6.5% hits
Hits are given with their value. Rule as the data show it: active = inhibition above about 30%; inactive = the rest.

`Cc1cc2cccc(C)c2nc1SCC(=O)NCc1ccccc1` gave USP28 inh inactive, OTUD3 block inactive, USP30 inh 47 and USP17 block inactive.
`O=C1CC(O)C(C2=CC(=O)c3c(O)cccc3C2=O)O1` (centres undefined) gave USP28 inh 83, OTUD3 block 71, USP30 inh inactive and USP17 block 71.
`O=C(Nc1cccc(-c2noc(C3CCC3)n2)c1)C1CC(=O)N(c2ccccc2)C1` (centres undefined) gave USP28 inh inactive, OTUD3 block inactive, USP30 inh inactive and USP17 block 60.0.
Screening CCc1ccc(NC(=O)CCc2nc3cccnc3n2Cc2ccccc2)cc1 returned USP28 inh 57, OTUD3 block 46, USP30 inh 79 and USP17 block 71.
For COc1ccc(C(=O)Nc2cccc(S(=O)(=O)NC3=NCCCCC3)c2)cc1 the results were USP28 inh 39.9, OTUD3 block inactive, USP30 inh inactive and USP17 block inactive.
`Cc1ccc(NC(=O)Cn2c(=O)n(C3CC3)c(=O)c3nscc32)cc1` gave USP28 inh inactive, OTUD3 block inactive, USP30 inh inactive and USP17 block inactive.
Screening Cc1csc(C2(NC(=O)Nc3cn[nH]c3)CCCC2)n1 returned USP28 inh inactive, OTUD3 block inactive, USP30 inh inactive and USP17 block inactive.
`CCOc1ccc(-n2cc(-c3ccccc3)c3c(NCCc4ccc(S(N)(=O)=O)cc4)ncnc32)cc1` gave USP28 inh inactive, OTUD3 block inactive, USP30 inh inactive and USP17 block inactive.
CCCCN1CC(C(=O)Nc2ccc(C(=O)Nc3cccc(Br)c3)cc2)CC1=O (centres undefined) was read as USP28 inh inactive, OTUD3 block inactive, USP30 inh inactive and USP17 block inactive.
For O=[N+]([O-])c1cccc(-c2csc(-c3ccc4c(c3)OCO4)n2)c1 the results were USP28 inh inactive, OTUD3 block inactive, USP30 inh inactive and USP17 block inactive.
`CC(=O)c1ccc(NC(=O)CCc2c(C)c3c(C)nn(-c4ccccc4)c3n(C)c2=O)cc1` gave USP28 inh inactive, OTUD3 block inactive, USP30 inh inactive and USP17 block 38.
COc1ccc(CNC(=O)CN2C(=O)c3cccc4cccc2c34)cc1 was read as USP28 inh inactive, OTUD3 block inactive, USP30 inh inactive and USP17 block 46.
Screening CC(CCc1ccccc1)NCc1c(C(=O)O)n(Cc2ccc(F)cc2)c2ccccc12 (centres undefined) returned USP28 inh 34, OTUD3 block inactive, USP30 inh inactive and USP17 block inactive.
`O=C1N(Cc2ccc(F)cc2)CCN1c1ccc(C(F)(F)F)cn1` gave USP28 inh 65, OTUD3 block inactive, USP30 inh inactive and USP17 block inactive.
For O=S(=O)(NC1CCN(c2ncnc3c2CCC3)C1)c1ccccc1 (centres undefined) the results were USP28 inh inactive, OTUD3 block inactive, USP30 inh inactive and USP17 block inactive.
Screening Cn1ccc(-c2nc3ccccc3[nH]2)n1 returned USP28 inh inactive, OTUD3 block inactive, USP30 inh inactive and USP17 block inactive.
Cc1cccc(C(=O)N[C@@H]2C[C@@H](Oc3cccc(F)c3)[C@H](O)[C@H]2O)n1 was read as USP28 inh inactive, OTUD3 block inactive, USP30 inh inactive and USP17 block inactive.
CC(CCc1ccccc1)NC(=O)Cn1cccc1C(=O)c1ccccc1 (centres undefined) was read as USP28 inh 38, OTUD3 block inactive, USP30 inh inactive and USP17 block inactive.
Screening COc1cccc(CNS(=O)(=O)c2ccc3c(c2)CCCN3C(=O)C2CCC2)c1 returned USP28 inh 30.2, OTUD3 block inactive, USP30 inh inactive and USP17 block inactive.
Screening CC(=O)Nc1ccc(-n2cnc(C(=O)N3CCN(c4ccccc4F)CC3)c2)nc1 returned USP28 inh inactive, OTUD3 block inactive, USP30 inh inactive and USP17 block inactive.
`COc1cccc(CNC(=O)c2sc(-c3ccc(OC)c(OC)c3)nc2C)c1` gave USP28 inh inactive, OTUD3 block inactive, USP30 inh inactive and USP17 block 44.9.
Screening CS(=O)(=O)c1ccc(C(=O)N(CC2CC2)C2CCN(CCc3cccs3)CC2)cc1 returned USP28 inh inactive, OTUD3 block inactive, USP30 inh inactive and USP17 block inactive.
COc1ccc(OC)c2c(C)cc(N3CC(C)CC(C)C3)nc12 (centres undefined) was read as USP28 inh 54, OTUD3 block 30, USP30 inh 43 and USP17 block 96.
`CC(CCc1ccccc1)NC(=O)/C=C/c1ccc2c(c1)OCO2` (centres undefined) gave USP28 inh inactive, OTUD3 block inactive, USP30 inh inactive and USP17 block inactive.
`Cc1nc(NCc2ccc3c(c2)OCO3)ncc1C(=O)N1CCN(c2ccccc2)CC1` gave USP28 inh inactive, OTUD3 block inactive, USP30 inh inactive and USP17 block inactive.
For O=C(c1cnc2scc(-c3ccccc3)n2c1=O)N1CCCCC1 the results were USP28 inh inactive, OTUD3 block inactive, USP30 inh inactive and USP17 block inactive.
For COc1ccccc1-c1nc2c3c(C)c(C)n(CCCN(C)C)c3ncn2n1 the results were USP28 inh inactive, OTUD3 block inactive, USP30 inh inactive and USP17 block inactive.
Screening COc1ccc(CCNC(=O)Cn2c(=O)c3sccc3n(Cc3ccccc3F)c2=O)cc1OC returned USP28 inh inactive, OTUD3 block inactive, USP30 inh 51.9 and USP17 block 60.0.
For COc1ccccc1Nc1cc(C)nc2nc(-c3ccco3)nn12 the results were USP28 inh inactive, OTUD3 block inactive, USP30 inh inactive and USP17 block 40.8.
For Cc1ccc(CC(=O)N2CCC3(CC2)NC(=O)c2ccccc2N3C)cc1 the results were USP28 inh inactive, OTUD3 block inactive, USP30 inh inactive and USP17 block inactive.
COc1ccc2cc(CNCCN3CCOCC3)c(=O)[nH]c2c1 was read as USP28 inh inactive, OTUD3 block inactive, USP30 inh inactive and USP17 block inactive.
Screening CN(C)C(=O)c1ccc2ccc(N3CCOCC3)n2c1 returned USP28 inh inactive, OTUD3 block inactive, USP30 inh inactive and USP17 block inactive.
Screening COc1ccc(-c2nc3sc4c(c3c(=O)[nH]2)CCCCCC4)c(OC)c1 returned USP28 inh inactive, OTUD3 block inactive, USP30 inh 34.0 and USP17 block 31.1.
Screening N#C/C(=C\c1cccc(Oc2ncccn2)c1)c1ccc2c(c1)OCO2 returned OTUD3 block inactive and USP17 block 30.4.
Screening O=C(CNCC1CCCO1)Nc1ccc(S(=O)(=O)NC2CCCCC2)cc1 (centres undefined) returned USP28 inh inactive, OTUD3 block inactive, USP30 inh inactive and USP17 block inactive.
